Tests used:
Conditions in all cases: concentration: 1 μM, replicates: in singlicate; n = 1
PIP5K2C = system: T1, PIP5K2C
T1 construct: gene PIP4K2C

PKAC-alpha = system: T2, PKAC-alpha
T2 construct: gene PRKACA

PKAC-beta = system: T3, PKAC-beta
T3 construct: gene PRKACB

PKMYT1 = system: PKMYT1
PKN1 = system: PKN1
PKN2 = system: PKN2
PLK1 = system: PLK1
PLK2 = system: PLK2
PLK3 = system: PLK3
PLK4 = system: PLK4
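Further: KINOMEscan kinase panel screen.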

Row | SMILES | %Inh (PIP5K2C) | %Inh (PKAC-alpha) | %Inh (PKAC-beta) | %Inh (PKMYT1) | %Inh (PKN1) | %Inh (PKN2) | %Inh (PLK1) | %Inh (PLK2) | %Inh (PLK3) | %Inh (PLK4)
1 | Fc1ccc(Nc2nccc(-c3c(-c4ccc(Cl)cc4)nn4ncccc34)n2)cc1F [GW829058] | 20% | 15% | 24% | 4% | 4% | 13% | 32% | 36% | 20% | 29%
2 | Cl.Fc1ccccc1COc1ccc(Nc2ncnc3ccc(-c4nnc(C(F)(F)F)o4)cc23)cc1Cl [GW424170] | 7% | 0% | 0% | 0% | 0% | 0% | 0% | 0% | 0% | 0%
3 | NC(=O)c1sc(-n2cnc3ccccc32)cc1OCc1ccccc1F [GSK1024306] | 8% | 21% | 2% | 0% | 60% | 0% | 99.8% | 99% | 98.8% | 0%
4 | C[C@@H]1CCN(C(=O)CO)C[C@@H]1N(C)c1ncnc2[nH]ccc12 | 0% | 0% | 93.7% | 100% | 20% | 21% | 0% | 0% | 12% | 3%
5 | Cc1ccc(O)cc1Nc1cc(C(F)(F)F)nc2ccc(-c3ccncc3)cc12 [GW630823] | 0% | 10% | 0% | 9% | 0% | 0% | 0% | 1% | 0% | 0%
6 | Oc1ccc2ncnc(Nc3ccc(OCc4ccccc4)cc3)c2c1 [GI262866] | 40% | 0% | 0% | 5% | 1% | 0% | 0% | 0% | 0% | 0%
7 | Cl.Cl.c1ccc(-c2cc3ccncc3cc2OC2CCNCC2)cc1 [GSK1122999] | 6% | 0% | 9% | 14% | 0% | 19% | 5% | 0% | 0% | 9%
8 | CNc1nccc(-c2c(-c3ccc(F)cc3)ncn2C2CCN(C)CC2)n1 [SB-222903] | 90% | 1% | 17% | 0% | 0% | 0% | 0% | 0% | 4% | 0%
9 | O=C(Nc1ccccc1F)NC1CCN(c2ccnc(Nc3ccc(F)cc3)n2)C1 (stereo not shown) [GSK1379722] | 18% | 0% | 0% | 4% | 0% | 0% | 0% | 0% | 0% | 0%
10 | Cc1cc(N2CCC(NS(=O)(=O)c3ccc(F)cc3)CC2)nc(Nc2cccc(C#N)c2)n1.O=C(O)C(F)(F)F [GSK1653537] | 4% | 3% | 0% | 0% | 23% | 0% | 5% | 0% | 0% | 0%
11 | Cl.Cn1ccc(-c2cccc(Nc3ccnc4cc(-c5nccs5)ccc34)c2)n1 [GW525701] | 50% | 0% | 0% | 0% | 0% | 0% | 0% | 0% | 0% | 5%
12 | O=c1cc(N2CCOCC2)nc2n(Cc3cccc(Cl)c3)ccn12 [GSK2296823] | 0% | 0% | 0% | 11% | 34% | 0% | 5% | 0% | 0% | 0%
13 | Nc1nc(-c2ccc3c(N)n[nH]c3c2)cc(N2CCC[C@@H](C(=O)Nc3ccccc3)C2)n1.O=C(O)C(F)(F)F.O=C(O)C(F)(F)F [GSK2288359] | 31% | 14% | 22% | 0% | 17% | 0% | 3% | 0% | 3% | 16%
14 | COc1ccc(NC(=O)c2ccc(-c3cc(-c4nnc(C)o4)ccc3C)cc2)cc1 [GW595885] | 4% | 0% | 13% | 0% | 0% | 0% | 0% | 0% | 0% | 0%
15 | FC(F)(F)c1ccc(-c2cc(-c3c[nH]nc3-c3ccccn3)ccn2)cc1 [GW599550] | 59% | 10% | 6% | 0% | 0% | 0% | 0% | 0% | 0% | 10%
16 | COc1cc2ncnc(Nc3ccc(OCc4ccccc4Br)c(Cl)c3)c2cc1OC.Cl [GI261590] | 41% | 0% | 0% | 3% | 100% | 0% | 3% | 0% | 0% | 0%
17 | CCc1nc(-c2cccc(N(C)S(=O)(=O)c3ccccc3)c2)c(-c2ccnc(Nc3ccc(N4CCN(C(C)=O)CC4)nc3)n2)s1 [GSK1645895] | 63% | 0% | 0% | 1% | 34% | 0% | 7% | 0% | 0% | 8%

Row | SMILES | %Inh (PIP5K2C) | %Inh (PKAC-alpha) | %Inh (PKAC-beta) | %Inh (PKMYT1) | %Inh (PKN1) | %Inh (PKN2) | %Inh (PLK1) | %Inh (PLK2) | %Inh (PLK3) | %Inh (PLK4)
18 | Cn1ccc2ncnc(Oc3ccc(NC(=O)Nc4cccnc4)c(Cl)c3)c21 | 0% | 7% | 0% | 0% | 0% | 0% | 0% | 5% | 11% | 11%
19 | CN1CCC(n2cnc(-c3ccc(F)cc3)c2-c2ccnc(NC3CCNCC3)n2)CC1 [SB-229482] | 95.2% | 0% | 13% | 0% | 0% | 25% | 11% | 0% | 0% | 20%
20 | Cc1ccc(NC(=O)c2cccc(C#N)c2)cc1-c1ccc(C(=O)Nc2ccncc2)cc1 [GSK1398463] | 0% | 0% | 0% | 0% | 28% | 0% | 0% | 0% | 0% | 2%
21 | Nc1nc(-c2cccnc2)c(-c2ccnc3ccccc23)s1 [GW684083] | 51% | 0% | 0% | 0% | 0% | 0% | 0% | 0% | 0% | 0%
22 | CCc1nc(-c2cccc(C)c2)c(-c2ccnc(NC(=O)c3ccccc3)c2)s1 | 99.1% | 0% | 0% | 0% | 13% | 0% | 0% | 5% | 9% | 17%
23 | Cn1cc(-c2ccc3c(c2)CCN3C(=O)Cc2cccc(C(F)(F)F)c2)c2c(N)ncnc21 [GSK2606414] | 0% | 4% | 6% | 5% | 37% | 0% | 0% | 0% | 0% | 15%
24 | O=C(NCCCN1CCCC1=O)c1cnc(NCc2cc(Cl)ccc2Cl)nc1NC1CCNCC1 | 2% | 0% | 0% | 0% | 20% | 11% | 0% | 0% | 0% | 5%
25 | FC(F)(F)c1ccc(-c2nn3ncccc3c2-c2ccnc(Nc3cccc(C(F)(F)F)c3)n2)cc1 [GW828205] | 3% | 0% | 24% | 15% | 0% | 0% | 0% | 0% | 18% | 0%
26 | Fc1ccc(-c2ncn(CCCNCc3ccccc3)c2-c2ccncc2)cc1 | 3% | 26% | 6% | 27% | 23% | 1% | 0% | 5% | 13% | 32%
27 | OCCOCCn1ccc2ncnc(Nc3ccc(Oc4cccc(Cl)c4)c(Cl)c3)c21 | 30% | 0% | 0% | 0% | 13% | 0% | 0% | 0% | 0% | 0%
28 | O=C(c1ccc(-c2cc(-c3c[nH]nc3-c3ccccn3)ccn2)cc1)N1CCCC1 [GW792479] | 97% | 0% | 22% | 0% | 0% | 0% | 0% | 0% | 12% | 0%
29 | Clc1cc(Nc2ncnc3cc[nH]c23)ccc1OCc1ccccn1 | 8% | 23% | 0% | 0% | 23% | 0% | 2% | 23% | 25% | 34%
30 | Clc1cccc(-c2nc(Nc3ccncc3)c3ccccc3n2)c1 [GW873004] | 49% | 2% | 60% | 0% | 0% | 20% | 17% | 0% | 0% | 0%
31 | CC(C)(C)c1ccc(-n2cnc3c(N)ncnc32)cc1 [SKF-97263] | 27% | 4% | 2% | 3% | 39% | 11% | 7% | 0% | 0% | 0%
32 | O=C(CCO)NCCn1ccc2ncnc(Nc3ccc(Oc4cccc(C(F)(F)F)c4)c(Cl)c3)c21 | 26% | 0% | 12% | 10% | 0% | 1% | 0% | 0% | 0% | 0%
33 | COc1ccc(Nc2nccc(N3CCC(NC(=O)Nc4ccc5c(c4)OCO5)C3)n2)cc1 (stereo not shown) [GSK1379745] | 44% | 5% | 5% | 0% | 38% | 0% | 8% | 0% | 0% | 0%
34 | Clc1ccc(-c2cc(-c3c[nH]nc3-c3ccccn3)ccn2)cc1 [GW681251] | 39% | 0% | 0% | 7% | 0% | 0% | 0% | 0% | 0% | 4%
